# Source: article PMC5540273 (PLoS ONE, 2017)
# Where “and” joins values, the source holds several entries; their conditions need not be identical. Identical values can stand only once. Like-named read-outs stand apart in the source and are kept apart here.
# How the values were obtained:
# PAK4 = conditions: concentration: 1 μM, replicates: in singlicate, n = 1
# PAK6 = conditions: concentration: 1 μM, replicates: in singlicate, n = 1
# PAK7 = conditions: concentration: 1 μM, replicates: in singlicate, n = 1
# PCTK1 = system: T1, PCTK1; conditions: concentration: 1 μM, replicates: in singlicate, n = 1
# T1 construct: gene CDK16
# PCTK2 = system: T2, PCTK2; conditions: concentration: 1 μM, replicates: in singlicate, n = 1
# T2 construct: gene CDK17
# PCTK3 = system: T3, PCTK3; conditions: concentration: 1 μM, replicates: in singlicate; n = 1
# T3 construct: gene CDK18
# PDGFRA = conditions: concentration: 1 μM, replicates: in singlicate, n = 1
# PDGFRB = conditions: concentration: 1 μM, replicates: in singlicate, n = 1
# PDPK1 = conditions: concentration: 1 μM, replicates: in singlicate, n = 1
# PFTAIRE2 = conditions: concentration: 1 μM, replicates: in singlicate, n = 1
# 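Also: KINOMEscan kinase panel screen.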
Compound,%Inh (PAK4) [%],%Inh (PAK6) [%],%Inh (PAK7) [%],%Inh (PCTK1) [%],%Inh (PCTK2) [%],%Inh (PCTK3) [%],%Inh (PDGFRA) [%],%Inh (PDGFRB) [%],%Inh (PDPK1) [%],%Inh (PFTAIRE2) [%],%Inh (PAK4; 1 µM),%Inh (PAK6; 1 µM),%Inh (PAK7; 1 µM),%Inh (PCTK1; 1 µM),%Inh (PCTK2; 1 µM),%Inh (PDGFRA; 1 µM),%Inh (PDGFRB; 1 µM),%Inh (PDPK1; 1 µM),%Inh (PFTAIRE2; 1 µM)
COc1ccc(S(=O)(=O)NC2CCN(c3cc(C)nc(Nc4cccc(C#N)c4)n3)CC2)cc1.O=C(O)C(F)(F)F [GSK1653539],0,0,30,0,0,0,0,12,0,3,–,–,–,–,–,–,–,–,–
Cc1ccc(C(=O)NCC(N)=O)cc1-n1c(C)cc(OCc2ccc(F)cc2F)c(Br)c1=O,13,12,5,0,2,22,0,9,15,10,–,–,–,–,–,–,–,–,–
CC(=O)Nc1ccc(COc2ccc(Nc3ccnc4cc(-c5ccccn5)ccc34)cc2)cc1.Cl [GW440148],0,13,15,1,17,18,99.1,100,0,26,–,–,–,–,–,–,–,–,–
O=C(Nc1n[nH]c2cc(-c3cccc(F)c3)ccc12)C1CC1 [SB-735464],0,0,0,5,6,0,42,67,0,26,–,–,–,–,–,–,–,–,–
Cc1c2ccc(N(C)c3ccnc(Nc4cccc(S(N)(=O)=O)c4)n3)cc2nn1Cc1ccccc1.Cl.Cl [GW787226],0,0,10,0,0,4,99.7,100,0,0,–,–,–,–,–,–,–,–,–
Cc1nnc(-c2ccc3ncc(-c4ccc(S(C)=O)cc4)n3c2)o1 (stereo not drawn),0,0,5,14,0,0,42,80,0,0,–,–,–,–,–,–,–,–,–
COc1ccc(COc2cc(-n3cnc4ccccc43)sc2C(N)=O)cc1 [GSK1024304],0,0,5,0,0,11,0,31,3,17,–,–,–,–,–,–,–,–,–
CCc1nc(-c2cccc(C)c2)c(-c2ccnc(NCc3ccccc3)c2)s1,22,11,0,0,13,0,30,39,3,7,–,–,–,–,–,–,–,–,–
Fc1ccc(-c2ncn(CCCN3CCOCC3)c2-c2ccccn2)cc1 [SB-211742],0,8,0,0,2,0,0,0,0,20,–,–,–,–,–,–,–,–,–
CN(C(=O)c1ccc(-c2cc(-c3c[nH]nc3-c3ccccn3)ccn2)cc1)C1CCOCC1 [GW810083],28,0,16,0,0,0,4,0,0,29,–,–,–,–,–,–,–,–,–
CN(C1=C(c2ccccc2)C(=O)NC1=O)c1ccccc1 [SB-334860],5,0,18,5,8,11,0,19,5,27,–,–,–,–,–,–,–,–,–
CSc1ccc(-c2cc3ncnc(SCC(=O)O)c3s2)cc1,0,0,8,0,0,6,15,50,10,12,–,–,–,–,–,–,–,–,–
O=C1NC(=O)C(N2CCc3ccccc32)=C1c1cccc(Cl)c1 [SB-408010],13,13,6,0,0,16,9,5,0,0,–,–,–,–,–,–,–,–,–
COc1cc2c(cc1OC[C@@H](O)CO)ncc1c3ccc(C#N)cc3[nH]c21,0,0,11,0,0,0,99.2,91.4,8,6,–,–,–,–,–,–,–,–,–
Cn1ccc2ncnc(Oc3ccc(NC(=O)Nc4ccncc4)c(Cl)c3)c21,3,1,0,0,0,0,27,16,36,0,–,–,–,–,–,–,–,–,–
c1ccc(-c2cc(-c3c[nH]nc3-c3ccccn3)ccn2)cc1 [GW576604],0,0,0,0,0,36,0,17,0,16,–,–,–,–,–,–,–,–,–
NCCNS(=O)(=O)c1ccc(-c2ccnc3[nH]ccc23)cc1 [GSK977617],–,–,–,–,–,0,–,–,–,25,82% and 75%,73% and 61%,90.8% and 77%,1% and 2%,7% and 0%,11% and 10%,80% and 65%,11% and 0%,–
O=C(Nc1cccc(-c2nn3ncccc3c2-c2ccnc(Nc3cccc(C(F)(F)F)c3)n2)c1)c1c(F)cccc1F [GSK299495],0,0,0,6,0,23,0,99.7,0,0,–,–,–,–,–,–,–,–,–
COC(=O)Nc1nc2cc(Oc3ccc(NC(=O)Nc4cc(F)ccc4F)cc3)ccc2[nH]1.Cl [GW701424],0,0,12,0,0,23,98.9,100,0,0,–,–,–,–,–,–,–,–,–
CN1c2ccc(NCc3ccc(F)cc3)cc2-c2c(cnn2C)S1(=O)=O,0,0,0,0,0,0,0,0,0,0,–,–,–,–,–,–,–,–,–
NS(=O)(=O)CCc1cccc(Nc2nccc(-c3c(-c4cccc(NC(=O)c5c(F)cccc5F)c4)nn4ccccc34)n2)c1 [GSK336735],0,16,4,10,0,23,90.1,100,1,25,–,–,–,–,–,–,–,–,–
CC(C)(CN)c1nc(-c2ccc(Cl)c(O)c2)c(-c2ccncc2)[nH]1.O=C(O)C(F)(F)F [SB-477794],0,–,–,–,–,0,59,–,0,–,–,10% and 0%,21% and 25%,4% and 0%,99.7% and 0%,–,99.5% and 98.1%,–,14% and 7%
Cc1nnc(-c2ccc(C)c(-c3ccc(C(=O)Nc4ccc(NS(C)(=O)=O)cc4)cc3)c2)o1 [GW702865],0,0,6,0,7,12,9,36,0,3,–,–,–,–,–,–,–,–,–
Fc1ccc(-c2nn3c(OCC(F)(F)F)cccc3c2-c2ccncc2)cc1 [GW514784],0,0,16,0,15,0,0,21,0,7,–,–,–,–,–,–,–,–,–
Nc1nccc(-c2c(-c3ccc(F)cc3)ncn2C2CCN(CC(F)(F)F)CC2)n1 [SB-236560],16,0,0,1,0,0,3,0,0,23,–,–,–,–,–,–,–,–,–
Cl.Oc1cccc(Nc2ccnc3cc(-c4ccncc4)ccc23)c1 [GW494601],0,0,14,0,0,18,98.5,99.5,0,2,–,–,–,–,–,–,–,–,–
O=c1cc(N2CCOCC2)nc2n(Cc3cccc(F)c3)ccn12 [GSK2297430],0,0,0,5,0,27,0,12,32,7,–,–,–,–,–,–,–,–,–
NCC(NC(=O)c1cc(-c2cn[nH]c2)c(-c2ccnc3[nH]ccc23)s1)c1ccccc1.O=C(O)C(F)(F)F.O=C(O)C(F)(F)F (stereo not drawn) [GSK1325775],50,74,74,15,9,0,26,61,0,17,–,–,–,–,–,–,–,–,–
Nc1nc(-c2ccc3c(N)n[nH]c3c2)cc(N2CCCC2)n1 [GSK2227430],0,0,5,0,0,0,0,18,67,6,–,–,–,–,–,–,–,–,–
CNc1ncnc2[nH]ncc12 [SKF-18355],0,0,0,0,0,0,0,0,0,12,–,–,–,–,–,–,–,–,–
